Data as given in the supplement of paper PMC11732987, “Enantioselective OTUD7B fragment discovery through chemoproteomics screening and high-throughput optimisation” (Communications Chemistry, 2025).

Legend:
Test in all cases: log2 ratio of Biotin-Ahx-Ub-VS probe labelling (fragment/DMSO); higher = less target engagement (more negative = stronger competition), active = hit call of the paper (q ≤ 0.05, log2 ratio ≤ -1)
Settings in all cases: compound concentration: 200 uM; treatment time: 3 h
[1] = target: T1, OTUD6B (UniProt Q8N6M0)
T1 sequence (whole entry): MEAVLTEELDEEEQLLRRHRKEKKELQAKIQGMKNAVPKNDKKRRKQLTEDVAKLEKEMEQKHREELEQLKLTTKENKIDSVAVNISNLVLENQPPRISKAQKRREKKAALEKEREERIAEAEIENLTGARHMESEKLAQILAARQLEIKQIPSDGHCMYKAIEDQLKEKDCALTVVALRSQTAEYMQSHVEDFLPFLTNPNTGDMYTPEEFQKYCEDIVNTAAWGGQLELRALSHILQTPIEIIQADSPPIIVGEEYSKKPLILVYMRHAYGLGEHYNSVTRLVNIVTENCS
Summary of the method: (§1)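 Global-median-normalised Spectronaut label-free quantities were compared by unpaired t-test, and values are average log2 ratios of fragment over vehicle. Only proteins with ≥2 unique peptides were used. HEK293T lysate (495 µg per sample) was treated in triplicate with fragment at 200 µM or vehicle for 3 h and then with Biotin-Ahx-Ub-VS at 0.5 µM final for 1 h. Labelled DUBs were then NeutrAvidin-enriched, digested with LysC and trypsin, and run by diaPASEF LC-MS/MS.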

[2] = target: T2, OTUD7B (UniProt Q6GQQ9)
T2 sequence (whole entry): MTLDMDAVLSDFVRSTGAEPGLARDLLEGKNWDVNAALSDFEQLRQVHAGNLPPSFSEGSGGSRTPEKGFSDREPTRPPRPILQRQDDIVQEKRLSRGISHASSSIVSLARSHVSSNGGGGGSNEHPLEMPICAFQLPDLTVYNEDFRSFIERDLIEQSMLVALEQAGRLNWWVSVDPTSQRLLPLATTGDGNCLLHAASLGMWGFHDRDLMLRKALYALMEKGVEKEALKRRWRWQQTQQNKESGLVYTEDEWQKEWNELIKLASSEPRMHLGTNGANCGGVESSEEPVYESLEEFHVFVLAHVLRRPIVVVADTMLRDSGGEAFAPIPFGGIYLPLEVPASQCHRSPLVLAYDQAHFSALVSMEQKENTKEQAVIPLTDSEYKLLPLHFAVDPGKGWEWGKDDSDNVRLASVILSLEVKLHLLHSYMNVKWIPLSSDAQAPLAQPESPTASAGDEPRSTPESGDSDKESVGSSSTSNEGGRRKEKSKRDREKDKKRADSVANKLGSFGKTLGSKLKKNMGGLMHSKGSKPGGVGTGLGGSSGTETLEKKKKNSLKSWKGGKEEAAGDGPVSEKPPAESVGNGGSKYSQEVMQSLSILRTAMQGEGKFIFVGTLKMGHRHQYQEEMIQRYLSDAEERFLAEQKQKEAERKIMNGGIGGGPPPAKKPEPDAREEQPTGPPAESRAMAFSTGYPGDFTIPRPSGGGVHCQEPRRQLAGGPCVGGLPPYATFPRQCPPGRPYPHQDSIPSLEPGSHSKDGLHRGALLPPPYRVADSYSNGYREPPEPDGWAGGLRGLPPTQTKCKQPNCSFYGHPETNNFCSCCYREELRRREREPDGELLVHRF
Summary of the method: as §1

[3] = target: PRPF8 (UniProt Q6P2Q9)
Summary of the method: as §1

[4] = target: T3, PSMD7 (UniProt P51665)
T3 sequence (whole entry): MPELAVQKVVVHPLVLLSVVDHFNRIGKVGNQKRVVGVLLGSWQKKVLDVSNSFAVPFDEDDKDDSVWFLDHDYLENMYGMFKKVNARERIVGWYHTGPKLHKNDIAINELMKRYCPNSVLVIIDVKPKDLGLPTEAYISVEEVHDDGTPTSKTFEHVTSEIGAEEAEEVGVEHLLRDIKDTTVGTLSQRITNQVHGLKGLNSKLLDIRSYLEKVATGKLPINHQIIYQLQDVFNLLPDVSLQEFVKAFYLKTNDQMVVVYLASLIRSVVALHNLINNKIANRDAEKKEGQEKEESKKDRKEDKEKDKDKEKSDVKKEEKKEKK
Summary of the method: as §1

[5] = target: UCHL1 (UniProt P09936)
Summary of the method: as §1

[6] = target: T4, UCHL3 (UniProt P15374)
T4 sequence (whole entry): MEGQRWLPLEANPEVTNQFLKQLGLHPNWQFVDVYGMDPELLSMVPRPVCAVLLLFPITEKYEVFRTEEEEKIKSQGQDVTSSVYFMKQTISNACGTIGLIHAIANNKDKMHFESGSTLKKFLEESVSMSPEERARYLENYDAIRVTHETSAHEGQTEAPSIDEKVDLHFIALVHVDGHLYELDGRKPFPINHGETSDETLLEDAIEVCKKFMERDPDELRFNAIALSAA
Summary of the method: as §1

[7] = target: T5, UCHL5 (UniProt Q9Y5K5)
T5 sequence (whole entry): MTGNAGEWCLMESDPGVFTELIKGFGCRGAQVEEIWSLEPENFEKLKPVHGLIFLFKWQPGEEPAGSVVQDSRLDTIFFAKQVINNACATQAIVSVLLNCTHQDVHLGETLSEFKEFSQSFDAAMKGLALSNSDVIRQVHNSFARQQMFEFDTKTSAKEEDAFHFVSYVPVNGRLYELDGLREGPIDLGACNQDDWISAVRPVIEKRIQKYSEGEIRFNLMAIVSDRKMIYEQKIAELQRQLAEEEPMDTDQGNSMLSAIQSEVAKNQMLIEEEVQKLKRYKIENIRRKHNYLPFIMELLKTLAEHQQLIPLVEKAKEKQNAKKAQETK
Summary of the method: as §1

[8] = target: USP10 (UniProt Q14694)
Summary of the method: as §1

[9] = target: T6, USP15 (UniProt Q9Y4E8)
T6 sequence (whole entry): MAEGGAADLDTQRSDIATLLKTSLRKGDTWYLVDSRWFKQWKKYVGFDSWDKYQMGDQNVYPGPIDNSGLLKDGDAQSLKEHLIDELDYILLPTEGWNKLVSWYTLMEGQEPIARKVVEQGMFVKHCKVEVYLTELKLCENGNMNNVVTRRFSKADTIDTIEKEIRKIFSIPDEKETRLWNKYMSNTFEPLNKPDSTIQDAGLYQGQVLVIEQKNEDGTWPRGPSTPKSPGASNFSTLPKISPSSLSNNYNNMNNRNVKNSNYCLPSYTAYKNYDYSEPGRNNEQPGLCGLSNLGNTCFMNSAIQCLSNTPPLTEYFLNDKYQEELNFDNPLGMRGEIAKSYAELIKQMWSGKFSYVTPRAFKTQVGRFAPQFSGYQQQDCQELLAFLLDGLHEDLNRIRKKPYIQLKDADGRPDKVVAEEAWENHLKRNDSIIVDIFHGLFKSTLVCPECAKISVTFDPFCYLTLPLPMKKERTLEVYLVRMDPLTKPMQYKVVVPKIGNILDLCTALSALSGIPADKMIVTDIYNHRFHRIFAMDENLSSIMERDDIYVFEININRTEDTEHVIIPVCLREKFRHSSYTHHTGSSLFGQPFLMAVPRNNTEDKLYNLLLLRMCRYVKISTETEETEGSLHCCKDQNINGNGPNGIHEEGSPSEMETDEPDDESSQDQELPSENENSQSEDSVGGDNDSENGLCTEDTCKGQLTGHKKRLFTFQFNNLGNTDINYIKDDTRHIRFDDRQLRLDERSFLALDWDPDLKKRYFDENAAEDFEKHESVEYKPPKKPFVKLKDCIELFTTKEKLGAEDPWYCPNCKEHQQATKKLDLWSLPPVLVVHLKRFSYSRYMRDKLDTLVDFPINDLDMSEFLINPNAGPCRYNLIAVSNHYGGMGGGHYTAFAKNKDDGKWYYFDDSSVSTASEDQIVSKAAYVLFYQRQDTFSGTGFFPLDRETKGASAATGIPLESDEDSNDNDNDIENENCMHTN
Summary of the method: as §1

[10] = target: USP16 (UniProt Q9Y5T5)
Summary of the method: as §1

Measured: log2 ratio of Biotin-Ahx-Ub-VS probe labelling

UCHL1, sequence (P09936 whole entry, looked up): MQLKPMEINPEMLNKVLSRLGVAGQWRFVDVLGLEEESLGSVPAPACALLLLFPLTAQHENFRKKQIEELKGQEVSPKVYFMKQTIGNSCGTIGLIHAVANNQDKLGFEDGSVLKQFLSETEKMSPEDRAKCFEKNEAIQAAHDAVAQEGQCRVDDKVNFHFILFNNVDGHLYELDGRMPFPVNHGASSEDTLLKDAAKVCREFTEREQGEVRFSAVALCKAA
USP10, sequence (Q14694 whole entry): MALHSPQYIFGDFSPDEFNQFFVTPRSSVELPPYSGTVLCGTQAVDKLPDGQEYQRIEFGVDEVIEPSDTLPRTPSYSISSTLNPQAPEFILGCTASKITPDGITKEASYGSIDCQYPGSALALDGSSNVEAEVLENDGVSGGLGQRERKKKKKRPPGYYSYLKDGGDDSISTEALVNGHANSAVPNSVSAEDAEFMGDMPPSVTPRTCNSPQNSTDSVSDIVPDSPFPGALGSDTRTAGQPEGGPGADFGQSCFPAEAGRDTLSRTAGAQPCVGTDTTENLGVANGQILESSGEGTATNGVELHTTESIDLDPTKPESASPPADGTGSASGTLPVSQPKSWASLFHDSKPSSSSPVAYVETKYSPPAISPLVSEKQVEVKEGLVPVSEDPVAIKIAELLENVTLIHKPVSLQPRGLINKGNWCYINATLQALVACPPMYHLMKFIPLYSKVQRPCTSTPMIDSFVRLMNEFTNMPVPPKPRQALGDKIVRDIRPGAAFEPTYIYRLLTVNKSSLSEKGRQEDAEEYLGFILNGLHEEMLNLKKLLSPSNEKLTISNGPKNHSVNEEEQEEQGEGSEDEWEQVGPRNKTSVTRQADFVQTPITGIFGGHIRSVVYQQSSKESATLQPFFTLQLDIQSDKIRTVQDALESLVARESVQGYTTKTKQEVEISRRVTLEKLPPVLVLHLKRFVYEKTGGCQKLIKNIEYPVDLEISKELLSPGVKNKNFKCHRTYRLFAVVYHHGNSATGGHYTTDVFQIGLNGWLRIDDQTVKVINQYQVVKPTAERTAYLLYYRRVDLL
USP16, sequence (Q9Y5T5 whole entry, looked up): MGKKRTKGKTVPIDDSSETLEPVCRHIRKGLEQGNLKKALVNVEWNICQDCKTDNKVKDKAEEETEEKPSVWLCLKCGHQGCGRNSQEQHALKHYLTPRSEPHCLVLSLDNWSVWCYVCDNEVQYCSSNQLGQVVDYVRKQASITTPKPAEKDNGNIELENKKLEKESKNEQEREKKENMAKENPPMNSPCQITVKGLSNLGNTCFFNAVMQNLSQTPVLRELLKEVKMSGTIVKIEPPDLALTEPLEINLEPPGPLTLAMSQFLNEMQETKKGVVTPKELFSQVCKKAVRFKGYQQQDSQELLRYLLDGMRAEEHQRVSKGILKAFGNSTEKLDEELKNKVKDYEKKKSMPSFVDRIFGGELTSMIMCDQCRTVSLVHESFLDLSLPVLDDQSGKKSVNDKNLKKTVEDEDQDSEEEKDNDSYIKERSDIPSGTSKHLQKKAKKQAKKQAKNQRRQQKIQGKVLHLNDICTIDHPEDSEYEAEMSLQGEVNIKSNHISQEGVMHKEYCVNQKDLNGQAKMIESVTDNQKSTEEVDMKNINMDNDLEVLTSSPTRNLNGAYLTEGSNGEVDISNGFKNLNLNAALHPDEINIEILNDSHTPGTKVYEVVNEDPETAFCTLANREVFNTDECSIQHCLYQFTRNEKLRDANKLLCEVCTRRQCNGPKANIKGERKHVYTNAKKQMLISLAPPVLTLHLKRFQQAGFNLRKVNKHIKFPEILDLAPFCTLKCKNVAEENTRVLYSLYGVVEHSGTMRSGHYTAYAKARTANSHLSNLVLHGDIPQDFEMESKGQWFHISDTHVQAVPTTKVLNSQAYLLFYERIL

O=C(CCl)N1CCc2sccc2C1
active: [2] -1.08 | [5] -1.18
inactive: [1] -0.251 | [3] 0.249 | [4] -0.000885 | [6] -0.458 | [7] -0.259 | [8] -0.16 | [9] -0.737 | [10] -0.278
